A short description of test [1]: qHTS assay to identify small molecule HDAC inhibitors - cell viability counter screen (AID 1259365). Note: series mostly up to about 92 µM; nearly all actives have a fitted effect of over 50% in size. The procedure, abridged: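 After overnight seeding at 1,500 cells per well, wild-type HCT-116 cultures took up compounds in DMSO for 2hr at 37 C. Viable cell content came from luminescence with CellTiter-Glo.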
The nature of test [2]: qHTS assay to identify small molecule agonists of the sonic hedgehog signaling (Shh) pathway (AID 1259368; calls by dose curve;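 note: NIH/3T3-derived 3T3Gli1-Luc cells carrying a stable Gli1-driven firefly luciferase reporter; series mostly up to about 92 µM; nearly all actives have a fitted effect of over 15% in size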). In outline:
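Steps: seed 3T3 Gli1-Luc cells, incubate 4 hr at 37 C, pin-transfer compounds in DMSO alongside a positive control, incubate 24 hr, add luciferase detection reagent, wait 30 min at room temperature, read luminescence.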
On the technique in general: Quantitative high-throughput screening tests each substance at several concentrations.

The nature of test [3]: qHTS assay to identify small molecule antagonists of the sonic hedgehog signaling (Shh) pathway (AID 1259369; calls by dose curve; note: nearly all actives have a fitted effect of over 45% in size; note: potency is the fitted concentration of half-maximal effect). The procedure, abridged: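 Inhibition of Shh signalling is measured as reduced Gli1-response-element firefly luciferase output in an NIH/3T3-derived stable reporter clone stimulated with conditioned medium for 24hr.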
Test [4] addresses Estrogen receptor beta (Homo sapiens) (UniProt Q92731). Description: qHTS assay to identify small molecule agonists of the estrogen receptor beta (ER-beta) signaling pathway (AID 1259377; active = well fitted activation curve with a large enough effect in the signal ratio in the repeat runs, not every such curve was filed as active; the % refers to the signal ratio). In outline:
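Read-out: beta-lactamase FRET fluorescence. Cell line: ER-beta-UAS-bla HEK293T in 2% charcoal-stripped FBS. Exposure: 16 hr at 37C. Substrate step: 2 h at room temperature.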

Test [5] shares this target. In words: qHTS assay to identify small molecule antagonists of the estrogen receptor beta (ER-beta) signaling pathway (AID 1259378; active = well fitted inhibition curve with a large enough effect in the signal ratio in the repeat runs, not every such curve was filed as active; the % refers to the signal ratio; note: potency is the fitted concentration of half-maximal effect). The procedure, abridged: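 ER-beta-UAS-bla HEK293T cells in 2% charcoal-stripped FBS medium treated with compound plus 1nM final 17-beta-estradiol for 16 hr at 37C. Beta-lactamase reporter read by FRET substrate fluorescence after 2 hours at room temperature.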

The nature of test [6]: qHTS assay to identify small molecule agonists of the androgen receptor (AR) signaling pathway in the presence of an antagonist - cell viability counter screen (AID 1259379).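 Note: MDA-kb2 human breast cancer cells carrying an MMTV luciferase reporter; series mostly up to about 92 µM; nearly all actives have a fitted effect of over 25% in size.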 In outline: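 Fluorescence from CellTiter-Fluor, added after 15 hr and read 1 hr later, gave cell viability. Cells were MDA-kb2 exposed to compounds (15 concentrations) in the presence of 3.0uM nilutamide at 37C, 0% CO2.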

Test [7] in a line: qHTS assay to identify small molecule agonists of the estrogen receptor beta (ER-beta) signaling pathway - cell viability counter screen (AID 1259380). Note: nearly all actives have a fitted effect of over 30% in size. Note: potency is the fitted concentration of half-maximal effect. The procedure, abridged:
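Same-well viability counter screen. Cells: ER-beta-UAS-bla HEK293T, plated 6 hr before compound, in 2% charcoal-stripped FBS. Compound exposure 16 hr, 37C; viability by CellTiter-Glo luminescence after 30 min at room temperature.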

Test [8] in a line: qHTS assay to identify small molecule antagonists of the estrogen receptor beta (ER-beta) signaling pathway - cell viability counter screen (AID 1259382). Note: nearly all actives have a fitted effect of over 55% in size. Note: potency is the fitted concentration of half-maximal effect. The procedure, abridged:
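Following a 6 hr plating period, HEK293T cells carrying a UAS-driven beta-lactamase reporter under ER-beta control received compounds and 1nM E2 (final). After 16 hr at 37C and 2 hr substrate loading, CellTiter-Glo luminescence indicated viability.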

The nature of test [9]: qHTS assay to identify small molecule agonists or antagonists of the thyroid stimulating hormone receptor (TSHR) signaling pathway - wild type cell line counter screen (AID 1259384; calls by dose curve). The procedure, abridged: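 Wild-type Hek293 cells, 800/well, 18 h at 37C, then compound with Ro20-1724 for 30 min RT. cAMP by HTRF (cAMP-d2/anti-cAMP cryptate), 1 h RT, fluorescence read. 15 concentrations, triplicates.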

Test [10] has as its target Thyrotropin receptor (Homo sapiens) (UniProt P16473). In words: qHTS assay to identify small molecule antagonists of the thyroid stimulating hormone receptor (TSHR) signaling pathway (AID 1259385; calls by dose curve; note: nearly all actives have a fitted effect of over 20% in size). The procedure, abridged:
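TSHR-HEK293 cells (800/well) plated 18 h, then compounds with Ro20-1724 and TSH at 1.5 ng/mL final, 30 min at room temperature. cAMP quantified by HTRF (cAMP-d2/anti-cAMP-cryptate, 1 h); 15 concentrations in triplicate.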

Test [11] is described as follows: qHTS assay to identify small molecule agonists of the estrogen receptor alpha (ER-alpha) signaling pathway in the presence of an antagonist - cell viability counter screen (AID 1259386).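 Note: cells exposed to compounds for 22 h at 37 °C before the viability read; nearly all actives have a fitted effect of over 30% in size.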 Note: potency is the fitted concentration of half-maximal effect. The procedure, abridged:
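Cells are starved of estrogens for 5 days in charcoal-stripped serum, seeded for 24hr and co-treated with ICI-182,780 (10.0nM final) and test compounds. After 22hr at 37C, viability is read as CellTiter-Fluor fluorescence.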

Test [12] in a line: qHTS assay to identify small molecule antagonists of the androgen receptor (AR) signaling pathway using the MDA cell line in the presence of 0.5 nM R1881 - cell viability counter screen (AID 1259242). Note: nearly all actives have a fitted effect of over 45% in size. The procedure, abridged:
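Cytotoxicity toward MDA-kb2 cells is measured by CellTiter-Fluor live-cell protease fluorescence after 16 hr compound exposure at 37C in the presence of 0.5 nM R1881 stimulator.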

A short description of test [13]: qHTS assay to identify small molecule agonists of the sonic hedgehog signaling (Shh) pathway - cell viability counter screen (AID 1259366). Note: nearly all actives have a fitted effect of over 50% in size. Note: potency is the fitted concentration of half-maximal effect. The procedure, abridged: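 Same-well cytotoxicity read. Gli1-Luc reporter 3T3 cells; compounds 24hr, 37C/5% CO2; CellTiter-Fluor fluorescence.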
A short description of test [14]: qHTS assay to identify small molecule antagonists of the sonic hedgehog signaling (Shh) pathway - cell viability counter screen (AID 1259367). Note: nearly all actives have a fitted effect of over 55% in size. In outline: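 Seed 3T3 Gli1-Luc cells at 2,000 per well; incubate 4 hr; add compound in DMSO, then conditioned medium; incubate at 37C with 5% CO2; add CellTiter-Fluor after 23 hr; read fluorescence 1 hr later.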
Test [15] in a line: qHTS assay to identify small molecule HDAC inhibitors (AID 1259364). Note: top concentration of the series differs between compounds; nearly all actives have a fitted effect of over 45% in size. The procedure, abridged:
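Homogeneous cell-based luminescent assay of endogenous class I/II HDAC activity; HCT-116 cells, 2 h compound exposure, 30 min HDAC-Glo development at RT.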

A short description of test [16]: qHTS assay to identify small molecule phospholipidosis (PLD) inducers (AID 1259344; active = well fitted curve in the direction sought with a large enough effect; an effect the other way counts as inactive or inconclusive). The procedure, abridged: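 Quantitative HTS in HepG2: compound plus LipidTOX Red dye for 24 h, paraformaldehyde fixation with Hoechst 33342, widefield high-content imaging; amiodarone as positive and DMSO as negative control.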

“And” between values parts separate entries of the source, which are not always exact repeats. Equal entries are not always repeated. Inconclusive results are not listed. Where a structure was tested more than once in an assay, its records may differ in their call. The source made the active and inactive calls. Unless noted, calls come from the whole dose curve; as a rule, active = well fitted curve in the direction sought with a large enough effect in the repeat runs; inconclusive = weak or mixed curves; inactive = no such curve, though single readings can be large; an effect the other way counts as inactive or inconclusive.

Chain of Thyrotropin receptor (Homo sapiens) (P16473 whole entry, looked up): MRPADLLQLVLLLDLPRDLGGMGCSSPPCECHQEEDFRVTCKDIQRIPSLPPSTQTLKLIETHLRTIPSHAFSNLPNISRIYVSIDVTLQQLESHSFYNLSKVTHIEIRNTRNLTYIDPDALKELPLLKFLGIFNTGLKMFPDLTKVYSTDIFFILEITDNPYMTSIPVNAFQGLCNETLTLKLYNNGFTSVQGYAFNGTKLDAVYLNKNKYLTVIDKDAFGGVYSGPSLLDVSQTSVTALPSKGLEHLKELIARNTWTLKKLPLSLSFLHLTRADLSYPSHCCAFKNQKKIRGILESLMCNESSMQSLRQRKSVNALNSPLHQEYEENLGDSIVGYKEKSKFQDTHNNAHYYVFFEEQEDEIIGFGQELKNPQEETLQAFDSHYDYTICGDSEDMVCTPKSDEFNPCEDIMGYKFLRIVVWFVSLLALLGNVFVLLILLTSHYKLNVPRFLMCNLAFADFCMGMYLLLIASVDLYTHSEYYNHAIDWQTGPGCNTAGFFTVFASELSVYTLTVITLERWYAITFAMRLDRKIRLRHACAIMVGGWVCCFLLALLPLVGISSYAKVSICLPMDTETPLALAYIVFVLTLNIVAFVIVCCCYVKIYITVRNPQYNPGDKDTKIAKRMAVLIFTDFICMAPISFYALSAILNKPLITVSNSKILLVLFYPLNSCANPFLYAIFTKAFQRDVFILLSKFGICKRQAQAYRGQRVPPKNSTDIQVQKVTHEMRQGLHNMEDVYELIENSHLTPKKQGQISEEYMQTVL
Chain of Estrogen receptor beta (Homo sapiens) (Q92731 whole entry, looked up): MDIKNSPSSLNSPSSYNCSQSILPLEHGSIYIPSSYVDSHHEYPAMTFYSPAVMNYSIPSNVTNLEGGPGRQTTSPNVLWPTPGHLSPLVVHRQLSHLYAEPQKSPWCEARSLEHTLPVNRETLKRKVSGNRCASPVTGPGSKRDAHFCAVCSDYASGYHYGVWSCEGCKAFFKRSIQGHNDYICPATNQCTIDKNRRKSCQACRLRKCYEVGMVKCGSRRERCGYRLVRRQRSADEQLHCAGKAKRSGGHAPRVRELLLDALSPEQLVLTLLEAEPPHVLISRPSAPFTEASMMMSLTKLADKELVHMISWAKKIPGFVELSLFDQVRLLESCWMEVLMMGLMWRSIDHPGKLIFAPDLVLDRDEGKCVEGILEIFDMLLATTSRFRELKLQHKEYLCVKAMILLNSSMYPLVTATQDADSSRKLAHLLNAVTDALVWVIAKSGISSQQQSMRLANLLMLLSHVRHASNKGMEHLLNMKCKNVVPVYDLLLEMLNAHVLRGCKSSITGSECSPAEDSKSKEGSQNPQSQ

Turning to `Nc1ccc2c(O)cc(S(=O)(=O)O)cc2c1`, the result in test [1] was inactive. Also, the Potency result in test [2], in [3], in [4], in [6], in test [8] and in [9] was “inactive” each time. Also, the Potency result in [10] was “inactive”. In addition, the Potency was 2.73 µM (active) in [5]; 15.4 µM (active) in test [7]; 48.6 µM (active) and 21.7 µM (active) in test [11].
Regarding `C=CC(=O)OCCCC`, the Potency entry in [12], in test [13], in test [14], in test [2], in test [4] and in test [5] was “inactive” throughout. Moreover, the Potency entry in [6], in test [7], in test [8], in [10] and in test [11] was “inactive” each time. In addition, the call in test [1] was inactive.
Regarding `C=CCCCCCCCCCC`, the Potency entry in test [12], in test [15], in test [13], in test [14], in test [2] and in test [3] was “inactive” each time. Also, the Potency entry in [4], in [5], in test [6], in [7], in test [8] and in [11] was “inactive” in each case. In addition, the compound was classed as inactive in test [1].
Regarding `Cc1cccc(Nc2ccccc2C(=O)O)c1C`, the Potency result in test [12], in test [16], in [13], in test [14], in [2] and in test [3] was “inactive” throughout. The Potency result in test [6], in [7] and in test [8] was “inactive” each time. Further, the compound was classed as inactive in test [1].
`C=CCOC(=O)C(=C)C`: the Potency entry in test [12], in test [15], in test [13], in test [14], in [2] and in test [3] was “inactive” each time. The Potency entry in test [4], in test [5], in test [6], in test [7], in test [8] and in [10] was “inactive” each time. Also, the Potency result in [11] is “inactive”. The result in [1] was inactive.
Consider `Oc1ccc(C(c2ccc(O)cc2)C(Cl)(Cl)Cl)cc1`, for which the Potency result in test [12], in test [2], in test [4], in test [6], in [9] and in test [10] was “inactive” each time. For the same compound, in [11], the Potency result is “inactive”. For the same compound, in test [1], the result was inactive. For the same compound, the Potency result was “inactive and 68.6 µM (active)” in [13]; 30.6 µM (active) in test [7]; 68.6 µM (active) in test [8].
Turning to `NC[C@H](O)c1ccc(O)c(O)c1`, the Potency entry in test [12], in [16], in [15], in test [13], in test [14] and in test [2] was “inactive” in each case. Further, the Potency result in test [3], in test [6], in test [7], in test [8] and in test [11] was “inactive” in each case. The result in test [1] was inactive.
For `CCCOCCO`, the Potency result in test [12], in test [13], in test [14], in test [2], in test [3] and in test [6] was “inactive” throughout. Further, the Potency result in test [7], in test [8] and in test [10] was “inactive” each time. In test [1], the compound was classed as inactive.
Regarding `COc1ccc(C(=O)c2ccccc2O)c(O)c1`, the Potency result in test [12], in [16], in test [15], in test [13], in [14] and in test [2] was “inactive” each time. The Potency result in test [4], in [5], in test [6], in [7], in test [8] and in [9] was “inactive” each time. The Potency result in test [10] and in [11] was “inactive” each time. Besides, in [1], the result was inactive. The Potency in [3] was 17.2 µM (active) and inactive.

For the origin of these results see PubChem BioAssay (Tox21).
